Measurements published in the supplement of paper PMC10849652.
The full data set covers some 8,800 targets. This sample favours those with a hit. About 0.5% of all pairs of compound and target were hits. Values without a mark were called inactive.

Legend:
Test in all cases: log2 fold change, soluble protein after heating vs DMSO (PISA); higher = thermal stabilisation; K562 lysate, 10 uM; active = over 0.2 and 3.5 SD of the protein, either way, in both replicates (recomputed)
ibrutinib = compound: C=CC(=O)N1CCC[C@@H](n2nc(-c3ccc(Oc4ccccc4)cc3)c3c(N)ncnc32)C1 [ibrutinib]
Summary of the method: (§1)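 Thermal stability, expressed as log-two fold change relative to solvent controls, is given from duplicates. Crude K562 extract in PBS pH 7.4 with 1 mM MgCl2, at 1 mg/mL protein, was treated with 10 μM compound for 30 min and heated in aliquots for 3 min across 48°C-58°C. After pooling, adjustment to 0.5% NP-40 at 4°C and centrifugation at 21,000xg for 90 min, supernatant protein was measured by TMTpro 16plex LC-MS/MS with channel sums equalised.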

[1] = compound: CC(=O)c1cnc2ccc(-c3cc(Cl)c(O)c(Cl)c3)nc2c1N[C@H]1CC[C@H](CN(C)C)CC1
Summary of the method: as §1

ralimetinib = compound: CC(C)(C)Cn1c(N)nc2ccc(-c3[nH]c(C(C)(C)C)nc3-c3ccc(F)cc3)nc21 [ralimetinib]
Summary of the method: as §1

[2] = compound: CC(C)(O)CC(=O)NCCn1ccc2ncnc(Nc3ccc(Oc4cccc(C(F)(F)F)c4)c(Cl)c3)c21
Summary of the method: as §1

[3] = compound: CC(C)C1=C2N=C(C=C(N2N=C1)NCC3=CC=CC=C3)NCCCCCCN
Summary of the method: as §1

[4] = compound: CC1=C(C(CC(=O)N1)C2=CC=C(C=C2)C(F)(F)F)C(=O)NC3=C(C=C4C(=C3)C=NN4)F
Summary of the method: as §1

[5] = compound: CC1=C(C2=C(C=C1)C(=O)C3=CC=CC=C3N2CCCN)C
Summary of the method: as §1

[6] = compound: CC1=C(C=C(C=C1)NC(=O)C2=CC(=CC=C2)C(C)(C)C#N)NC3=CC4=C(C=C3)N=CN(C4=O)C
Summary of the method: as §1

[7] = compound: CC1=C(C=C(C=C1)NC(=O)C2=CC(=CC=C2)N(C)C)NC(=O)C3=CC=C(C=C3)O
Summary of the method: as §1

[8] = compound: CC1=CC=C(C=C1)SC2=C3C=C(SC3=CN=C2)C(=O)N
Summary of the method: as §1

vemurafenib = compound: CCCS(=O)(=O)Nc1ccc(F)c(C(=O)c2c[nH]c3ncc(-c4ccc(Cl)cc4)cc23)c1F [vemurafenib]
Summary of the method: as §1

[9] = compound: CCCS(=O)(=O)Nc1ccc(F)c(C(=O)c2c[nH]c3ncc(Cl)cc23)c1F
Summary of the method: as §1

barasertib = compound: CCN(CCCOc1ccc2c(Nc3cc(CC(=O)Nc4cccc(F)c4)[nH]n3)ncnc2c1)CCOP(=O)(O)O [barasertib]
Summary of the method: as §1

[10] = compound: CC[C@@H]1C(=O)N(C)c2cnc(Nc3ccc(C(=O)NC4CCN(C)CC4)cc3OC)nc2N1C1CCCC1
Summary of the method: as §1

volasertib = compound: CC[C@@H]1C(=O)N(C)c2cnc(Nc3ccc(C(=O)N[C@H]4CC[C@H](N5CCN(CC6CC6)CC5)CC4)cc3OC)nc2N1C(C)C [volasertib]
Summary of the method: as §1

[11] = compound: CCn1c(C(=O)N(C2CC2)C2CC2)cc2c3c(ncn3C)c(Nc3cc(C)n(C)n3)nc21
Summary of the method: as §1

[12] = compound: CCn1cc(-c2ccnc3[nH]c(-c4cccc(CN(C)C)c4)cc23)c(-c2ccc(NC(=O)N(C)C)cc2)n1
Summary of the method: as §1

[13] = compound: CN1CCC(CNc2ccc3ncc(-c4cccc(OC(F)(F)F)c4)n3n2)CC1
Summary of the method: as §1

saracatinib = compound: CN1CCN(CCOc2cc(OC3CCOCC3)c3c(Nc4c(Cl)ccc5c4OCO5)ncnc3c2)CC1 [saracatinib]
Summary of the method: as §1

sotrastaurin = compound: CN1CCN(c2nc(C3=C(c4c[nH]c5ccccc45)C(=O)NC3=O)c3ccccc3n2)CC1 [sotrastaurin]
Summary of the method: as §1

Sequence of UniProt Q86UE8 (Q86UE8 whole entry, looked up): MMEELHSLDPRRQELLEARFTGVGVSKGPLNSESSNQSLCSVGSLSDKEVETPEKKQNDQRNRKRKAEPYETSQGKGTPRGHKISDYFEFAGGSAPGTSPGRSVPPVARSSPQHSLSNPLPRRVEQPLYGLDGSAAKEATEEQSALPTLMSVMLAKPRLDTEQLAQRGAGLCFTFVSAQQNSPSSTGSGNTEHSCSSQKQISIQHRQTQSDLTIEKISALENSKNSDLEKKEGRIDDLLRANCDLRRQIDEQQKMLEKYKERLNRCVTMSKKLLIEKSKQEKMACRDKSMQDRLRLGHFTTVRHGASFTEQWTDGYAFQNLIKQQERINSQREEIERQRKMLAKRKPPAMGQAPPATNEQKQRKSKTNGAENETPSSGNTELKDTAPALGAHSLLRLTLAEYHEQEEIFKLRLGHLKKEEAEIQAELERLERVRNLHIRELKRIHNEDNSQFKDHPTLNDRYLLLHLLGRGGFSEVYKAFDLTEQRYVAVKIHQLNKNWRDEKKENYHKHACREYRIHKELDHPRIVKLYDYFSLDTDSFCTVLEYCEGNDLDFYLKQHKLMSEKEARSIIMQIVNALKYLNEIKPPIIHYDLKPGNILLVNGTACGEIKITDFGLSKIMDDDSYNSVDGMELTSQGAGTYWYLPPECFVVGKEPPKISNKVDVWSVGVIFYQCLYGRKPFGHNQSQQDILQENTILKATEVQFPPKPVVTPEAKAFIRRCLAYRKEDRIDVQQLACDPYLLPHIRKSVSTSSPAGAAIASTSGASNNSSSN
Sequence of UniProt Q8WUH2 (Q8WUH2 whole entry, looked up): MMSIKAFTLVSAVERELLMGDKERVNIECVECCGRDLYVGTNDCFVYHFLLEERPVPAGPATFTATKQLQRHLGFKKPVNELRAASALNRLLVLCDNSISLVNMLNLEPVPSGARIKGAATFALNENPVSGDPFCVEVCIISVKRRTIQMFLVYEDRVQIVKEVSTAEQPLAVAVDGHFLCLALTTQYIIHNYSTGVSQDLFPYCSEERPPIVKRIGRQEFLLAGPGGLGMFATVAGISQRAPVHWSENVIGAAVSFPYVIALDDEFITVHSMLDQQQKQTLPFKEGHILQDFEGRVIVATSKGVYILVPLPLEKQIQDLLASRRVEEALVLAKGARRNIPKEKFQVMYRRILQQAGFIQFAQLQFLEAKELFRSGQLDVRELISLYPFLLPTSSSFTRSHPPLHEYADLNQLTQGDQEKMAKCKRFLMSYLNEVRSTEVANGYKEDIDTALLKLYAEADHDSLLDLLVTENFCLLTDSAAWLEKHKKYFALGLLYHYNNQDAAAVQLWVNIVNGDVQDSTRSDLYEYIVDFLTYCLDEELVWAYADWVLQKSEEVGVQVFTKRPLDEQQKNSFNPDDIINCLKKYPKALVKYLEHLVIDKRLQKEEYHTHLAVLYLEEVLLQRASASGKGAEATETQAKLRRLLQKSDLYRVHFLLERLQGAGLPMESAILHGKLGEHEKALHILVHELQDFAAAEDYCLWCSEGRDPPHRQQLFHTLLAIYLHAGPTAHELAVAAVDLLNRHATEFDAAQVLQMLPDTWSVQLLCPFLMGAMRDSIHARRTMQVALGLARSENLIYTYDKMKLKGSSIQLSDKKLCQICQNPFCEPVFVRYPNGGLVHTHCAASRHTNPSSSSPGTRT
Sequence of UniProt O43615 (O43615 whole entry, looked up): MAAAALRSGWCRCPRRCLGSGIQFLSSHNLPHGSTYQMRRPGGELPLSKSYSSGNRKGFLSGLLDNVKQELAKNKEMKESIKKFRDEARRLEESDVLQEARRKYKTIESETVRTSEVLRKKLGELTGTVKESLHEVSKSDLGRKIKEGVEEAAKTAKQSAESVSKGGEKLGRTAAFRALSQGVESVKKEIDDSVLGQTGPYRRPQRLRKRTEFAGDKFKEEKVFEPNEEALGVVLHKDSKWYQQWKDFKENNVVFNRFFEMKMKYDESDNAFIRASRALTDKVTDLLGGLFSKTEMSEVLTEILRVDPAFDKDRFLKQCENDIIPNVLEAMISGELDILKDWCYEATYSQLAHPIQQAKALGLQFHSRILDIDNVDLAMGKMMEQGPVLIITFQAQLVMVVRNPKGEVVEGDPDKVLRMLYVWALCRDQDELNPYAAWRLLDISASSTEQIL
Sequence of UniProt Q9UPU7 (Q9UPU7 whole entry, looked up): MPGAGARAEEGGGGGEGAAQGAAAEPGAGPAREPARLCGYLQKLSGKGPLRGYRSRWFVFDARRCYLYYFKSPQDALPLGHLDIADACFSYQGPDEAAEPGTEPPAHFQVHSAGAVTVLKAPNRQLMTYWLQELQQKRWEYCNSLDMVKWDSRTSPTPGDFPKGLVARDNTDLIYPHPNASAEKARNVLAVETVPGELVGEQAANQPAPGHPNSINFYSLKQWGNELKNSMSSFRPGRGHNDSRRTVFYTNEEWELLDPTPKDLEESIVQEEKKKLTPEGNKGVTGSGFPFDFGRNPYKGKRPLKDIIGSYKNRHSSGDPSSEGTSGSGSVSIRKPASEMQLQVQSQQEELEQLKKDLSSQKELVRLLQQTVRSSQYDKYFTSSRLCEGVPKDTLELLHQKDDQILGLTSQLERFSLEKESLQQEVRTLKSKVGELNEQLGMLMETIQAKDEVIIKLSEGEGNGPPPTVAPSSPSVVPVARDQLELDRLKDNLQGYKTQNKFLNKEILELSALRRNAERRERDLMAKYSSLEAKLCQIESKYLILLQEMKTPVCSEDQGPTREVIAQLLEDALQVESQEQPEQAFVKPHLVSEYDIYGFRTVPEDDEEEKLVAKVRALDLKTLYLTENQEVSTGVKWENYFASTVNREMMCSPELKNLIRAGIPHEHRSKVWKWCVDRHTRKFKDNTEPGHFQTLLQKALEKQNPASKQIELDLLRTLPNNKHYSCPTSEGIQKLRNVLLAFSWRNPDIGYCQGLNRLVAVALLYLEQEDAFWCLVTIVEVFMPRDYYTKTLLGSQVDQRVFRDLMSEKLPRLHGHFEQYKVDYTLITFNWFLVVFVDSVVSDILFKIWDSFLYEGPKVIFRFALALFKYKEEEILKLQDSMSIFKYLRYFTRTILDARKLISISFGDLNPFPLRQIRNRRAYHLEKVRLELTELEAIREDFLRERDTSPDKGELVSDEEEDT
Sequence of UniProt Q5BVD1 (Q5BVD1 whole entry, looked up): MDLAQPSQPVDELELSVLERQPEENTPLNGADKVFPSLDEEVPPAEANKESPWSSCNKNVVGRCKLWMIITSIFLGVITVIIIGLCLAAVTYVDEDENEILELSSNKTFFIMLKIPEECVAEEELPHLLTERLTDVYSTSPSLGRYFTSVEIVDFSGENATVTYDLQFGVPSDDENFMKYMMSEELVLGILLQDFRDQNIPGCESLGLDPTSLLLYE
Sequence of UniProt P15923 (P15923 whole entry, looked up): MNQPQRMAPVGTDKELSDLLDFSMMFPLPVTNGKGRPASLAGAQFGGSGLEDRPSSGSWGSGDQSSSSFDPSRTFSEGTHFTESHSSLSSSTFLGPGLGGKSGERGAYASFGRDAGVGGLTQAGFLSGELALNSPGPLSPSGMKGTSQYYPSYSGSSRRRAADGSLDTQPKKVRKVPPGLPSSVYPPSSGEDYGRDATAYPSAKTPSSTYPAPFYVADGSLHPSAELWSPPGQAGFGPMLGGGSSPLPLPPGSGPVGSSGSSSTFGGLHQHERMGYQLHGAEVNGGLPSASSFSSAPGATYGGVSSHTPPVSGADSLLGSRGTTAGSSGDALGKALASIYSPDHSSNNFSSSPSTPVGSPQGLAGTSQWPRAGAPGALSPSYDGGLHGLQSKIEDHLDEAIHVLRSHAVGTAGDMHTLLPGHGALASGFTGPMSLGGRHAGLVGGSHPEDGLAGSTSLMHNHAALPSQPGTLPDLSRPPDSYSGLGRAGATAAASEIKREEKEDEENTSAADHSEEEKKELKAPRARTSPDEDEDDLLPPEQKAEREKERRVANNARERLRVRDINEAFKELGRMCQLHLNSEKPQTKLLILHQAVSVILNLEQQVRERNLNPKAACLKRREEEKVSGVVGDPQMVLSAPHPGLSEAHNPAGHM
Sequence of UniProt Q9NUY8 (Q9NUY8 whole entry, looked up): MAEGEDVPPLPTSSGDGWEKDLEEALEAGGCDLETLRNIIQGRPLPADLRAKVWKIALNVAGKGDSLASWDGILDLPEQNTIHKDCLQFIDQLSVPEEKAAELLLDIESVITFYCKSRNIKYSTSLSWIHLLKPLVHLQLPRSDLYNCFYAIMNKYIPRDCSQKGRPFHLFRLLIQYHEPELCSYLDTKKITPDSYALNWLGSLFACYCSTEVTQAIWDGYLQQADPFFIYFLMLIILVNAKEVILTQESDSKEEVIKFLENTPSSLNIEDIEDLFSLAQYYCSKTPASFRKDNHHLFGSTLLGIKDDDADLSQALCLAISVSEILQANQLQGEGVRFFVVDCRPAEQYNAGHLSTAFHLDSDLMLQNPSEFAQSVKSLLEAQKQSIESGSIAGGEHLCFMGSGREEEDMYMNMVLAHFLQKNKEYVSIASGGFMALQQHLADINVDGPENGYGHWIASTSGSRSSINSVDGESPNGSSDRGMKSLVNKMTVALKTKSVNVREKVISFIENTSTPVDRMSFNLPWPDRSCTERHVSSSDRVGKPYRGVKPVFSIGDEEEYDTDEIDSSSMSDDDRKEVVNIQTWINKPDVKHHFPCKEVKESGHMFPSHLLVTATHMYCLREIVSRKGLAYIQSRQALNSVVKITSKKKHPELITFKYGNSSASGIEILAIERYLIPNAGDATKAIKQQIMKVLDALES
Sequence of UniProt Q15628 (Q15628 whole entry, looked up): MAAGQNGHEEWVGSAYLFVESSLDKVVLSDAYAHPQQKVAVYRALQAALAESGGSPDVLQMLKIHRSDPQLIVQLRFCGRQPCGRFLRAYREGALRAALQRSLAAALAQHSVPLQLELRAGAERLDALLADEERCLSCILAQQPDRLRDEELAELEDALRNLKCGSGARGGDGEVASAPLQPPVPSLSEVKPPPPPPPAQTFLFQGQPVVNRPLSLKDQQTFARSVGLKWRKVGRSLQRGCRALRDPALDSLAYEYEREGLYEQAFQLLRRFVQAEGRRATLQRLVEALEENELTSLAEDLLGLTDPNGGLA

| Target | log2 fold change (ibrutinib) | log2 fold change [1] | log2 fold change (ralimetinib) | log2 fold change [2] | log2 fold change [3] | log2 fold change [4] | log2 fold change [5] | log2 fold change [6] | log2 fold change [7] | log2 fold change [8] | log2 fold change (vemurafenib) | log2 fold change [9] | log2 fold change (barasertib) | log2 fold change [10] | log2 fold change (volasertib) | log2 fold change [11] | log2 fold change [12] | log2 fold change [13] | log2 fold change (saracatinib) | log2 fold change (sotrastaurin) |
| --- | --- | --- | --- | --- | --- | --- | --- | --- | --- | --- | --- | --- | --- | --- | --- | --- | --- | --- | --- | --- |
| TTC27 (UniProt Q6P3X3) | -0.025 | 0.017 | -0.012 | 0.046 | 0.02 | 0 | -0.011 | -0.012 | 0.034 | 0.042 | 0.015 | 0.007 | 0.028 | -0.07 | -0.074 | 0.015 | -0.085 | -0.058 | 0.055 | 0.051 |
| TLK2 isoform 2 (UniProt Q86UE8) | -0.021 | 0.104 | 0.035 | -0.018 | 0.007 | -0.009 | 0.051 | 0 | 0.025 | -0.055 | -0.015 | -0.011 | 0.017 | -0.068 | -0.03 | -0.009 | -0.171 | 0.085 | 0.021 | 0.26 (active) |
| UBR3 isoform 4 (UniProt Q6ZT12) | -0.002 | -0.023 | 0.107 | -0.009 | 0.005 | 0.006 | -0.055 | -0.016 | 0.013 | 0.021 | 0.035 | -0.001 | 0.026 | -0.033 | -0.091 | -0.011 | -0.015 | -0.044 | 0.044 | 0.009 |
| TBC1D23 (UniProt Q9NUY8) | 0.034 | 0.002 | 0.004 | -0.021 | 0.03 | 0.032 | -0.05 | 0.014 | 0.012 | -0.012 | -0.003 | 0.011 | 0 | -0.027 | -0.029 | -0.012 | -0.058 | 0.023 | 0.012 | 0.017 |
| TTMP isoform 3 (UniProt Q5BVD1) | 0.09 | 0 | -0.034 | -0.22 | -0.038 | -0.091 | -0.02 | 0.296 | -0.004 | -0.099 | 0.227 | 0.029 | -0.025 | 0.122 | 0.031 | -0.182 | -0.88 (active) | 0.316 | 0.012 | -0.029 |
| UBAP2L isoform 5 (UniProt Q14157) | 0.024 | 0.028 | -0.026 | -0.055 | 0.019 | 0.009 | 0.024 | -0.529 (active) | -0.009 | 0.003 | -0.002 | 0.025 | 0.013 | 0.023 | -0.006 | 0.013 | 0.028 | -0.01 | 0.03 | -0.002 |
| TUBB3 (UniProt Q13509) | 0.003 | 0.009 | 0.022 | -0.019 | 0.025 | 0.013 | 0.005 | -0.007 | 0.015 | 0.019 | -0.004 | 0.018 | -0.042 | -0.019 | -0.046 | 0.027 | -0.002 | 0.012 | 0.015 | 0.027 |
| TBC1D2B (UniProt Q9UPU7) | 0.075 | -0.017 | 0.008 | 0.003 | -0.054 | 0.058 | 0.006 | -0.03 | 0.031 | 0.025 | 0.037 | 0.014 | 0.001 | 0.012 | -0.099 | -0.018 | 0.004 | -0.041 | 0.033 | 0.062 |
| TIMM44 (UniProt O43615) | 0.03 | 0.005 | -0.008 | -0.076 | 0.013 | 0.066 | 0.025 | -0.035 | -0.005 | 0.015 | -0.035 | -0.017 | 0.07 | -0.006 | -0.034 | 0.022 | -0.02 | -0.065 | 0.012 | -0.026 |
| TCP11L1 (UniProt Q9NUJ3) | 0.026 | -0.033 | -0.093 | -0.061 | -0.045 | -0.032 | -0.052 | -0.008 | 0.02 | -0.008 | -0.078 | 0.014 | 0.038 | 0.045 | -0.054 | 0.009 | -0.244 | 0.097 | -0.007 | 0.009 |
| TGFBRAP1 (UniProt Q8WUH2) | 0.002 | 0.022 | 0.011 | 0.025 | -0.014 | 0.007 | 0.015 | -0.005 | 0.009 | -0.012 | -0.031 | 0.02 | 0.031 | -0.069 | -0.062 | 0.049 | 0 | -0.075 | 0.005 | -0.001 |
| TCF3 (UniProt P15923) | 0.001 | 0.027 | 0.014 | -0.028 | -0.005 | -0.034 | -0.074 | -0.061 | -0.045 | -0.016 | -0.01 | 0.002 | 0.012 | 0.129 | 0.002 | 0.047 | 0.028 | 0.043 | -0.158 | 0.002 |
| TRADD (UniProt Q15628) | 0.013 | 0.017 | -0.005 | -0.012 | -0.018 | -0.015 | -0.001 | 0.017 | 0.021 | 0.019 | -0.611 (active) | 0.052 | -0.002 | 0.07 | -0.023 | 0.065 | 0.014 | 0.001 | 0.011 | -0.023 |
| TUBA1B (UniProt P68363) | -0.012 | 0.008 | 0.025 | 0.003 | 0.021 | -0.011 | -0.003 | 0.018 | 0.022 | 0.005 | 0.009 | 0 | 0.013 | -0.02 | -0.046 | 0.013 | -0.008 | -0.011 | 0.003 | 0.017 |
| TXNRD2 (UniProt Q9NNW7) | 0.014 | -0.002 | 0.025 | -0.107 | 0 | 0.008 | -0.038 | -0.014 | 0.001 | 0.006 | -0.004 | 0.036 | -0.047 | 0.023 | -0.005 | -0.008 | -0.031 | 0.082 | 0 | -0.021 |
| TROAP (UniProt Q12815) | 0.191 | -0.096 | 0.042 | -0.02 | 0.037 | 0.011 | 0.02 | -0.006 | 0.08 | -0.25 | 0.113 | 0.146 | 0.053 | 0.063 | 0.31 | 0.043 | -0.03 | 0.042 | 0.014 | 0.002 |
